High-throughput results from PubChem BioAssay.
HP1b chromo inh: inhibitors of HP1-beta chromodomain binding to methylated histone tails | P83916 | AlphaScreen HP1-beta / biotin-H3K9me3 peptide binding | Potency, µM (series often up to 114 µM), without a hit: at the highest dose activity change, negative = inhibition, hits mostly inhibitors | 0.56% of 390,000 active | AID 540317; note: nearly all actives have a fitted effect of over 70% in size
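AlphaScreen: HP1-beta (50 nM) preformed 30 min with biotin-H3(1-18)K9me3 peptide (50 nM) in PBS pH 7.4, 0.01% Tween-20. Compound added for 30 min at RT, then streptavidin donor/nickel chelate acceptor beads (10 ug/mL) for 30 min.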
G9a block: inhibitors of human histone lysine methyltransferase G9a; Q96KQ7; G9a H3K9 monomethylation, AlphaScreen, 2 h; Potency, µM (titrated, usually from 102 µM), for inactives: at the highest dose activity, negative = inhibition, actives largely listed as inhibitors; 8.8% of 350,000 active; AID 504332; note: % is set by controls: 0 for no effect and ±100 for the full control effect; nearly all actives have a fitted effect of over 75% in size
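Readings reflect AlphaScreen signal from monomethyl-H3K9 antibody detection. HMT at 20 nM; substrate b-H3K9 500 nM; cofactor SAM 20 uM; 2 h RT reaction; compounds tested as titrations in qHTS with 15 min preincubation.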
JMJD2A Tudor inh: JMJD2A Tudor domain (human) inhibition. O75164. AlphaScreen JMJD2A-Tudor / H3K4me3 peptide binding. Potency, µM (doses to about 114 µM), inactives show top-dose activity change, negative = inhibition, actives largely listed as inhibitors. 4.4% of 390,000 active. AID 504339; note: % is set by controls: 0 for no effect and ±100 for the full control effect; nearly all actives have a fitted effect of over 50% in size
Target sequence (O75164 whole entry, looked up, the tested form may be a part): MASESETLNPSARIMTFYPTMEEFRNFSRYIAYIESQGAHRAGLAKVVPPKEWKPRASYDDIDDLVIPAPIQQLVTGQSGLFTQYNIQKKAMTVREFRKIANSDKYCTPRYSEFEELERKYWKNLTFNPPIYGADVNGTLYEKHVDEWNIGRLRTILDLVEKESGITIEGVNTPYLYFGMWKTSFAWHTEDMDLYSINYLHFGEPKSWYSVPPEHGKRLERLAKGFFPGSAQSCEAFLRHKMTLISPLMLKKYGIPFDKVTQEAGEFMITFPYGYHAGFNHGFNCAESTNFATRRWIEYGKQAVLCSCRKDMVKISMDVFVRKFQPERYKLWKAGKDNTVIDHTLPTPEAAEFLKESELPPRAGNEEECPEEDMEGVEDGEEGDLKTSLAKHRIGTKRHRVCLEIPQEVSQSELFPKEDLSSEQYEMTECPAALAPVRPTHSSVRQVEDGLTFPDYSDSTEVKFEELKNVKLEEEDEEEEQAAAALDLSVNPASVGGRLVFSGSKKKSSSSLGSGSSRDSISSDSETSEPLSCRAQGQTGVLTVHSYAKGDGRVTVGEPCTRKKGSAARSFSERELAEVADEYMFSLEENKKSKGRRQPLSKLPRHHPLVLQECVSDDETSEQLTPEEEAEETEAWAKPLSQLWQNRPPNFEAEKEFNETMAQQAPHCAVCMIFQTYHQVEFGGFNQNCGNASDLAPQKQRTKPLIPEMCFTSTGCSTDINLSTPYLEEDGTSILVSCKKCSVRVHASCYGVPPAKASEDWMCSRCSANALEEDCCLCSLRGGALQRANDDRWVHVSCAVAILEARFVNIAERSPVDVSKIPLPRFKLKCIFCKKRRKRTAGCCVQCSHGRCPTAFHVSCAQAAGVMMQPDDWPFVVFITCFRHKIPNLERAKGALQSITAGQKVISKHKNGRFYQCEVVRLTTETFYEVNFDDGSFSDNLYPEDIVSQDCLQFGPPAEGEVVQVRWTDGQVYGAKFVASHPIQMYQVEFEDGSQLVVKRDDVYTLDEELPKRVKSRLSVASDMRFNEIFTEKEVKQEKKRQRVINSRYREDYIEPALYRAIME
BAZ2B inh: blocks human BAZ2B. Q9UIF8. AID 504333. AlphaScreen BAZ2B-H3K14Ac peptide displacement. 4.4% of 360,000 active. Potency, µM (doses to about 114 µM), inactives show top-dose activity change, negative = inhibition, most hits filed as inhibitors; note: % is set by controls: 0 for no effect and ±100 for the full control effect; nearly all actives have a fitted effect of over 60% in size
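BAZ2B (50 nM) with biotin-H3(5-23)K14Ac peptide (50 nM) in PBS pH 7.4, 0.01% Tween-20, preformed 30 min, then compound 30 min at room temperature; top concentration 110uM. AlphaScreen streptavidin donor/nickel chelate acceptor beads (10 ug/mL final), 20 min dark, signal read.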
L3MBTL1 inh: inhibitors of human L3MBTL1. Q9Y468. AlphaScreen L3MBTL1–H3K9me1 peptide binding. Potency, µM (top dose mostly 57.1 µM), without a hit: at the highest dose activity, negative = inhibition, hits mostly inhibitors. 0.66% of 230,000 active. AID 485360; note: % is set by controls: 0 for no effect and ±100 for the full control effect; nearly all actives have a fitted effect of over 60% in size
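AlphaScreen assay: L3MBTL1 (50 nM final) was preincubated 30 min at room temperature with biotinylated H3(1-15)K9me1 peptide (75 nM final), then 30 min with library compounds; streptavidin donor and nickel chelate acceptor beads (10 ug/mL final) added, 30 min dark.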
Sfp inh: Sfp phosphopantetheinyl transferase inhibition; Biochemical Sfp PPTase activity, qHTS; Potency, µM, for the others: largest response in the series, negative = inhibition, hits mostly inhibitors; 3.5% of 310,000 active;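 note: the enzyme is Sfp with the accession as filed and its product quenches rhodamine fluorescence; 0% = enzyme reaction without inhibitor and -100% = no enzyme wells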
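Sfp 15 nM + cpd, 15 min RT; start w/ rhodamine-CoA 5 uM, BHQ-2-YbbR 12.5 uM (final); 50 mM Hepes pH 7.6, 10 mM MgCl2, 0.01% NP-40, 0.01% BSA; read 525/598 nm at 0 and 30 min.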
An asterisk follows results filed as active; ? = inconclusive; . = not tested or not shown; [ ] = dose if it differs, or a comment. Sampled rows, rich in hits. Any-hit rate of the full collection: about 12%. Calls come from the whole dose curve; as a rule, active = well fitted curve in the direction sought with a large enough effect; inconclusive = small, poorly fitted or top-dose-only effect, or another doubt; inactive = no such curve, though single readings can be large; an effect the other way counts as inactive or inconclusive. Potency is the fitted concentration of half-maximal effect.

SMILES	HP1b chromo inh	G9a block	JMJD2A Tudor inh	BAZ2B inh	L3MBTL1 inh	Sfp inh
COc1ccc(S(=O)(=O)N2CCN(Cc3cccnc3)CC2)cc1	32%	20%	-17%	-4%	.	11%
Nc1n[nH]c(N)c1N=Nc1ccc(F)cc1	21%	-4%	?	?	?	-4%
CC(=O)Oc1c(C)c(C)c2c(c1C)CC[C@@](C)(CCC[C@H](C)CCC[C@H](C)CCCC(C)C)O2	18%	-19%[59 µM]	-12%	-3%	-5%	-5%
Cc1cc2oc(=O)cc(CSc3nc(N)cc(N)n3)c2cc1C(C)C	2%	-22%	-22%	32µM*	.	-8%
C=CCn1c(SCC(=O)c2ccc(Cl)cc2)nnc1-c1ccc2c(c1)OCO2	22%	?	0%	?	-8%	7%
CCN(CC)c1ccc(N=Cc2ccc(N(CC)CC)cc2O)cc1	?	?	40µM*	18µM*	.	?
CCC(=O)Nc1cccc(NC(=O)CSc2nnc(-c3ccc(NS(C)(=O)=O)cc3)n2CC)c1	9%	28%[12.7 µM]	3%	-8%	.	4%
Nc1cc(=O)[nH]c(SCC(=O)N2CCCCC2)n1	32%	-3%	-6%	-2%	7%	17%
CCOc1ccc(NC(=O)CN2CCN(CC(=O)Nc3ccc(C(=O)OC)cc3)CC2)cc1	26%	32µM*	0%	9%	3%	1%
CNC(=S)Nc1cc(C)ccc1OC(F)F	14%	-36%	-11%	-13%	1%	-3%
Cc1ccc(NC(=O)CN2C(=O)CSc3ccc(S(=O)(=O)N4CCCC4)cc32)cc1F	41%	-15%[59 µM]	-31%	-33%	.	.
Cc1cc(NS(=O)(=O)c2ccc(NC(=S)NC(=O)c3ccc(Br)cc3)cc2)no1	-14%	?	-32%	-32%	-1%	?
COc1ccc(CN(C2CC2)S(=O)(=O)c2ccccc2Br)cc1	92%	.	26%	.	32%	.
COC(=O)CCCCCN1C(=O)/C(=C\c2ccncc2)SC1=S	?	10µM*	45µM*	25µM*	-17%	-3%
CC(=O)Nc1ccc(NS(=O)(=O)c2c(Cl)cccc2Cl)cc1	16%	?	-15%[11.4 µM]	-15%	.	79µM*
O=C(O)CC1SC(=O)N(Cc2ccccc2)C1=O (stereo not given)	30%	?	-12%	-2%	5%	22%
CCc1ccc(N=c2c([N+](=O)[O-])nn(-c3ccccc3)n2O)cc1	?	?	45µM*	32µM*	.	?
COc1cccc(/C=N/n2c(C3CCCCC3)n[nH]c2=S)c1O	16%	2.5µM*	25µM*	-32%	.	79µM*
O=C(NNc1ccccc1C(F)(F)F)c1sccc1Cl	50%	.	-10%	.	.	.
O=C(CN1C(=O)COc2ccccc21)NCCCN1CCc2ccccc2C1	22%	?	?	-3%	0%	20µM*
COc1cc(/C=N/Nc2nc3ccccc3[nH]2)ccc1O	9%	-2%[59 µM]	-29%	?	-13%	11µM*
CN(Cc1ccccc1)Cc1c(F)cccc1F	?	11µM*	7.1µM*	56µM*	-14%	-27%
COC(=O)C1=C2SC(C)C(=O)N2C(N)=C(C#N)C1c1ccc(OC)c(OC)c1 (stereo not given)	9%	?	-29%	-37%	-9%	35µM*
COc1ccccc1NCc1ccc([N+](=O)[O-])s1	?	7.9µM*	?	50µM*	-8%	-30%
COc1ccc(-n2nc([N+](=O)[O-])c(=NCCC3=CCCCC3)n2O)cc1	45µM*	32µM*	40µM*	20µM*	?	-6%
SMILES	HP1b chromo inh	G9a block	JMJD2A Tudor inh	BAZ2B inh	L3MBTL1 inh	Sfp inh
O=C(O)CCc1n[nH]c(=S)[nH]c1=O	29%	-48%	-1%	2%	21%	56µM*
COc1ccc2c(c1)CC(C(=O)N1CCC(C(N)=O)CC1)CO2 (stereo not given)	26%[57 µM]	11%[59 µM]	-2%	1%	.	.
Cc1cc(=S)[nH]c(=S)[nH]1	51%	.	-15%[11.4 µM]	-6%	6%	45µM*
CC(C)=Cc1oc2ccc([N+](=O)[O-])cc2c1N1CC(C)OC(C)C1 (stereo not given)	?	14µM*	-12%	63µM*	.	-9%
O=C(CN1C(=O)c2cccc3cccc1c23)Nc1ccc(S(=O)(=O)N2CCOCC2)cc1	60%	19%[59 µM]	-14%	20%	7%	8%
COc1ccc(CCNC(=S)NC2CCN(Cc3ccccc3)CC2)cc1	-1%	25µM*	-17%	-20%	.	?
NC(=S)N=Nc1c(O)[nH]c2ccc(F)cc12	23%	27%[59 µM]	?	-30%	-6%	?
CCN1CCN(c2nc(-c3ccccn3)nc3ccccc23)CC1	11%	-17%	?	?	?	?
COc1ccc(Cl)cc1NC(=S)N(CCCN1CCOCC1)Cc1cn(C)c2ccccc12	?	10µM*	?	?	-13%	13µM*
Cc1ccc(NC(=O)CN2CCN(Cc3ccccc3)CC2)cc1	46%	-3%	-9%	-3%	.	11%
CC1=NN(c2ccccc2)C(=O)C1c1ccccc1 (stereo not given)	-5%	-13%[59 µM]	-34%	-32%	-2%	9%
CC(C)NCCOCCOc1ccc(Cl)cc1Br	-18%	?	3.2µM*	?	10%	-8%
COc1ccc(CCN2C(=O)c3cccc4c(C(=O)N5CCCCC5)ccc(c34)C2=O)cc1OC	-11%	?	-20%	-13%	1%	-18%
COCCCNS(=O)(=O)c1ccc2[nH]c3c(c2c1)CCCCC3	-11%	?	?	?	.	0%
CCN(CC)CCn1c(NCc2cc(OC)ccc2OC)nc2ccccc21	5%	?	50µM*	-33%	-16%	0%
COc1ccc(C(=O)N/N=C/c2ccc(OC)c(CN3CCc4cc(OC)c(OC)cc4C3C)c2)cc1 (stereo not given)	9%	-25%	-21%	-18%	.	100µM*
CCn1c(CN2CCOCC2)nnc1SCC(=O)Nc1ccccc1Cl	30%[57 µM]	7%[59 µM]	15%	8%	.	8%
Cc1ccc(C(=O)N2CCN(C(=O)c3ccc(C)cc3)C2)cc1	26%	-1%	-13%	-2%	11%	8%
CCN(CC(=O)Nc1ccc(S(=O)(=O)N2CCCC2)cc1)Cc1ccccc1	28%	45µM*	-6%	5%	2%	.
